Screens from PubChem BioAssay.
mHTT CaM bind = inhibitors of human mutant huntingtin-calmodulin interaction; AlphaScreen His-mHTT/GST-CaM binding, luminescence; inhibition, % at 15 µM; 3.6% of 190,000 active
Pf apPOL block = Pf-apPOL DNA polymerase inhibition. Recombinant Pf-apPOL, molecular beacon fluorescence, 1.5 h. inhibition, % at 10 µM. 0.25% of 210,000 active. AID 1794808
Hits are given with their value; . = inactive; / = no result given; ! = not active in a repeat. This excerpt belongs to a sample that is enriched for hits. No stated cut-off is given here; in the data, active means inhibition above about 50%; inactive means the rest.

SMILES | mHTT CaM bind | Pf apPOL block
CC(=O)N1CCN(c2nc3c(s2)CC(C(=O)Nc2cccc(C(C)(C)C)c2)CC3)CC1 (stereo not drawn) | 54.3 | .
CC(C)n1cc(NC(=O)Cn2cc([N+](=O)[O-])cn2)cn1 | . | /
N#Cc1ccc(CNC(=S)Nc2ccc(Cl)c(Cl)c2)cc1 | / | 61
COc1ccc(N)cc1-n1c(C)ccc1C | 76 | .
O=C(Cn1c(=O)[nH]c2ccccc2c1=O)Nc1nc(-c2cccnc2)cs1 | . | .
CCCCNC(=O)C1CC(=O)N(CCc2c[nH]c3ccc(Cl)cc23)C1 (stereo not drawn) | . | .
O=CNC(c1ccccc1)c1cccc([N+](=O)[O-])c1 (stereo not drawn) | . | .
COc1cccc(/C=C2/SC(N3CCN(C)CC3)=NC2=O)c1OC | . | .
COc1ccc(OC)c(NC(=O)c2c(NCc3ccc(OC)c(OC)c3)sc3c2CCC3)c1 | 52 | .
Cc1ccc(C)c(NC(=O)N2CCCC2c2cc(C)on2)c1 (stereo not drawn) | . | .
CCCC(=O)NC(c1cccs1)c1ccc2cccnc2c1O (stereo not drawn) | 100 | .
CCOc1cccc(CNC(=O)C2CCN(c3cncnc3N3CCCCC3)CC2)c1 | . | .
OC(C#Cc1ccccc1)C#CC(O)(c1ccccc1)c1ccccc1 (stereo not drawn) | 98.0 | .
Cc1ccccc1-n1nc2c(c1NC(=O)c1cccc(Cl)c1)CSC2 | 71 | .
N#CC1=C(N)Oc2n[nH]c(-c3ccccn3)c2C1c1ccc2c(c1)OCO2 (stereo not drawn) | 62 | .
Cc1nc(Nc2ccc(O)cc2)nc(Nc2ccc(O)cc2)c1[N+](=O)[O-] | 56.8 | .
O=C(Nc1ccc(F)cc1)c1cc([N+](=O)[O-])nn1Cc1ccccc1 | . | .
O=C(CN1CCC2(CC1)N=C(c1ccccc1)C(=O)N2)Nc1cccc(C(F)(F)F)c1 | 96 | .
NC(=O)c1ccc(NS(=O)(=O)c2ccccc2[N+](=O)[O-])cc1 | . | .
O=[N+]([O-])c1cc(Br)c2nsnc2c1Br | . | .
CC(=O)NC1=NN(C(C)=O)C(c2ccc(OCc3ccccc3)cc2)S1 (stereo not drawn) | 68.0 | .
O=C(NC1CCCC1)c1csc(N2CCCC2)n1 | . | .
CN(C)c1ccc(CNS(=O)(=O)c2ccc3[nH]c4c(c3c2)CCCCC4)cc1 | 55 | .
COc1cccc2c1OC1(CCCCC1)N1N=C(c3ccc(C)o3)CC21 (stereo not drawn) | 80.0 | .
O=C1CC(NCCCN2CCOCC2)C(=O)N1c1ccc(N=Nc2ccccc2)cc1 (stereo not drawn) | . | .
SMILES | mHTT CaM bind | Pf apPOL block
COc1cc(OC)c(OC)cc1/C=C1/N=C(c2cccc([N+](=O)[O-])c2)OC1=O | . | .
Fc1ccc(CN2CCc3nc(N4CCN(c5ccc(F)cc5)CC4)ncc3C2)cc1 | . | .
COc1ccc(C2SCCN2S(=O)(=O)c2ccc(Cl)cc2)cc1[N+](=O)[O-] (stereo not drawn) | . | .
COc1cc(/C=C2/C(=O)N(c3cccc(Cl)c3)N=C2C)cc(Br)c1O | 78 | .
O=[N+]([O-])C(/C=C(\Cl)[N+](=O)[O-])=C1Nc2ccccc2N1 | 88 | .
COC(CNC(=O)c1cnn2c(C)c(Cc3cccc(Cl)c3)c(C)nc12)OC | 61 | .
CC(C)c1nnc2ccc(N3CCOCC3)nn12 | . | .
CCOc1cccc2c1OC(c1ccc(OC)c(OC)c1OC)N1N=C(c3ccc(C)o3)CC21 (stereo not drawn) | 61 | .
COc1ccc2c(c1)N1CCN(c3ccccc3OC)CC1C(C(=O)NC1CC1)C2 (stereo not drawn) | 58.7 | .
CC(C)(CC(=O)O)CC(=O)NCc1csc2ccccc12 | / | .
COc1ccc(C(=O)Nc2c3c(nn2-c2cccc(C)c2)CSC3)cc1OC | . | .
O=C1NC(=O)/C(=C\c2cc(Br)ccc2OCc2cccc([N+](=O)[O-])c2)N1 | . | .
CCOc1cc(/C=C2/SC(=Nc3ccccc3)NC2=O)ccc1OC | . | .
CCC1CN2C=NC(N3CCN(C(=O)Nc4ccc(Cl)cc4F)CC3)=CC2=N1 (stereo not drawn) | . | .
COc1ccccc1C(=O)Oc1ccc2c(c1)OC(=Cc1cc(OC)c(OC)c(OC)c1)C2=O | . | .
Cc1ccc(NC(=O)Cc2ccc(Cl)cc2)c([N+](=O)[O-])c1 | . | .
COc1cc(OC)cc(C2=Cc3ccccc3C(CC(C)=O)N2c2ccc(-c3cccs3)cc2)c1 (stereo not drawn) | . | .
O=C(CC1CCCCN1S(=O)(=O)c1ccc(Cl)cc1)NCc1cccs1 (stereo not drawn) | . | .
Cc1ccc(-c2nccn3cc(C(=O)NCc4ccccn4)nc23)cc1 | . | .
CCOc1ccccc1CNC(=O)CN1CCN(C(=O)Nc2ccc(Cl)cc2)CC1=O | . | .
CCOC(=O)N1CCN(C(=O)C(C)(C)C)CC1 | . | /
N#CC1=C(N)n2c(s/c(=C\c3ccc([N+](=O)[O-])cc3)c2=O)=C(C#N)C1c1ccc([N+](=O)[O-])cc1 (stereo not drawn) | . | .
COc1ccc(C(=O)N2CCN(c3cccc(Cl)c3)CC2)cc1 | . | .
CN(C)c1ccc(/C=c2\sc3ncnn3c2=O)cc1 | . | .
Nc1ccc(-c2nc3ccc(N)cc3[nH]2)cc1 | . | .
SMILES | mHTT CaM bind | Pf apPOL block
COc1ccc(Cl)cc1C(=O)NCc1cc(-c2ccc(F)cc2)on1 | . | .
O=C(CN1CCC2(CC1)N=C(c1ccccc1)C(=O)N2)Nc1ccc(F)c(F)c1 | . | .
CCCC(=O)Nc1nnc(C2CC(=O)N(c3ccc(Cl)cc3)C2)o1 (stereo not drawn) | . | .
O=C(Nc1cc2cc(Br)ccc2oc1=O)c1ccc(-c2ccccc2)cc1 | . | .
N#CC1=C(N)n2c(s/c(=C\c3ccc(O)cc3)c2=O)=C(C(N)=O)C1c1ccc(O)cc1 (stereo not drawn) | 53 | .
COc1ccc(C(=O)N2CCC(n3nc(-c4ccsc4)ccc3=O)CC2)cc1 | 98 | .
Cc1ccccc1CNC(=O)c1cc2n(n1)CCCN(Cc1ccc(F)cc1)C2=O | . | .
CCCCC(=O)NC(/C=C/c1ccccc1)c1cc([N+](=O)[O-])c2cccnc2c1O (stereo not drawn) | . | .
COc1cc(NC(=O)C2CCCN(c3cc(=O)n(C)c(=O)n3C)C2)cc(OC)c1 (stereo not drawn) | . | .
Cc1cc(C(=O)Nc2ccc(CC(=O)NCC(F)(F)F)cc2)c(C)o1 | . | .
COc1ccc(NC(=O)C(c2cc3c(cc2[N+](=O)[O-])OCO3)N2CCC3(CC2)OCCO3)cc1 (stereo not drawn) | . | .
O=C(Cc1ccc(F)cc1)Nc1nnc(C2CC(=O)N(c3ccc(F)cc3)C2)o1 (stereo not drawn) | 80 | .
Cc1nc(SCC(=O)c2ccc(Br)cc2)n[nH]1 | . | .
O=[N+]([O-])c1ccc(OS(=O)(=O)c2ccc3ccccc3c2)c2ncccc12 | 100 | /
CCn1c(=O)[nH]c2ccc(Br)cc2c1=O | . | .
CC1CCN(C(=O)C2CC(=O)N(CCc3c[nH]c4ccc(F)cc34)C2)CC1 (stereo not drawn) | . | .
CN(Cc1ccccc1)C(=O)c1cc2c(n1C)CCN(Cc1cccc(F)c1)C2 | 59 | .
CCCNC(=O)N1CC(CC)Oc2ccc(C)cc21 (stereo not drawn) | . | .
COCC(C)(O)CNS(=O)(=O)c1ccc(C(F)(F)F)cc1 (stereo not drawn) | . | .
COc1ccc(CN2CC[C@H]3C=CC[C@@H](C(=O)Nc4ccc(Cl)c(C(F)(F)F)c4)[C@H]3C2=O)cc1OC | 56 | .
COc1ccccc1Nc1nc(-c2c(C)nc3ccccn23)cs1 | 61.5 | .
